Reference: PubChem BioAssay AID1422 (Emory University Molecular Libraries Screening Center, 2008)
Several values for one entry are separate records, joined by “and”; a condition that tells them apart may be missing. Equal values may be shown once. About 1,300 (0.5%) of roughly 260,000 compounds were called active.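 Rule for the calls: active = percent inhibition above 40 after rounding to a whole number; inactive = the rest.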 For the sample, actives were picked, then their nearest neighbours and some compounds at random. Some compounds were tested as several samples or in several runs, with calls that do not always agree.

Biological target: Prostaglandin E2 receptor EP2 subtype (Homo sapiens) (UniProt P43116)
Sequence (P43116 whole entry, looked up): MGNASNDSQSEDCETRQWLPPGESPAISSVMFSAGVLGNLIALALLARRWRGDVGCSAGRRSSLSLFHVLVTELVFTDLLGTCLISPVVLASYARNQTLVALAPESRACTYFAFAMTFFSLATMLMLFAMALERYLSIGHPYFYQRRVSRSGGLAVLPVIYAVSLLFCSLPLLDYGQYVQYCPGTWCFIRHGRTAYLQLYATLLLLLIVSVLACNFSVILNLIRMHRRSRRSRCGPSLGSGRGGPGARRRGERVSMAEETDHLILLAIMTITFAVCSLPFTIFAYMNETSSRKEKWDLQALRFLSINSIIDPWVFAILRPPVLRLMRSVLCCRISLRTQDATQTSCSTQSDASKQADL
Experiment: human EP2 receptor antagonists, primary screen, TR-FRET cAMP, C6 glioma cells (AID 1422);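 note: rat C6 glioma host cells with rolipram phosphodiesterase inhibitor present; the protocol text gives 20 µM as final concentration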
Conditions: C6 glioma cells expressing human EP2, cAMP TR-FRET; at 25 µM; stronger effect = higher value; cells stimulated with saturating PGE2

SMILES | inhibition
O=C(O)C1CCN(C(=O)OCc2ccccc2)CC1 | 7.11% (inactive)
CC1CCc2c(sc3ncnc(SCc4cc(=O)[nH]c5ccccc45)c23)C1 (configuration not stated) | 13.1% (inactive)
c1ccc2sc(NN=C3CCCC3)nc2c1 | 1.63% (inactive)
O=C(Nc1ccccc1)c1nnsc1S(=O)(=O)c1ccc(Cl)cc1 | 114% (active)
CCCN1/C(=C/c2ccc3ccccc3[n+]2CC)Sc2cc(NC(C)=O)ccc21 | 13.2% (inactive)
CCOC(=O)N1CCN(C(=O)COc2ccc(Cl)cc2C)CC1 | 12.7% (inactive)
CCOC(=O)c1cnc2c(c(C)nn2CC)c1Cl | 4.46% (inactive)
COc1ccc2[nH]c(=O)c(CN(Cc3cccnc3)S(=O)(=O)c3ccccc3F)cc2c1 | 45.8% (active)
O=C(NCc1ccccc1)C(=O)c1c[nH]c2ccccc12 | 12.1% (inactive)
NC1(C(=O)OCc2ccccc2)CCCC1 | 42.6% (active)
CCc1nnc(NC(=O)CSc2nnnn2-c2ccc(F)cc2)s1 | 7.48% (inactive)
O=C(CSc1nnc(-c2ccccc2)o1)N1CCOCC1 | 8.71% (inactive)
O=C(Nc1ccccc1Cl)/C(Cl)=C(\Cl)S(=O)c1ccccc1 (configuration not stated) | 57.5% (active)
CC(NC(=O)C1CCN(c2nc3ccccc3n2C)CC1)c1ccccc1 (configuration not stated) | 7.13% (inactive)
COc1ccccc1CSc1ncc(-c2ccc([N+](=O)[O-])cc2)[nH]1 | 85.8% (active)
O=C(O)COc1c(Cl)cc(Cl)c2cccnc12 | 16.4% (inactive)
COc1ccccc1/C=N\Nc1cc(C)nc(-n2nc(C)cc2C)n1 | 3.92% (inactive)
COc1ccccc1CSc1nc2ccccc2[nH]1 | -5.57% (inactive)
Cc1ccc(NC(=O)CSc2nnc(-c3ccncc3)n2C2CCCCC2)c(C)c1 | 15.8% (inactive)

SMILES | inhibition
COC(=O)c1c(NC(=O)c2cccc(C)c2)sc(C(=O)Nc2cccc(OC)c2)c1C | 7.04% (inactive)
O=C(Nc1ccc2oc(-c3cccnc3)nc2c1)c1cccc2ccccc12 | 10.6% (inactive)
CCOC(=O)CNC(=O)CSc1nnnn1-c1cc(C)ccc1C | -1.57% (inactive)
COc1ccc2[nH]c3cc4c(=O)c5cc(OC)ccc5[nH]c4cc3c(=O)c2c1 | 49.6% (active)
C[N+]1(CCN=C=NC2CCCCC2)CCOCC1 | 42.8% (active)
CCN1/C(=C/C(=S)Nc2ccccc2)Sc2ccccc21 | 11.8% (inactive)
COCCNS(=O)(=O)c1ccc2[nH]c(=O)[nH]c2c1 | 9.6% (inactive)
COc1cc(OC)c(OC)cc1/C=N/Nc1ncnc2c1[nH]c1ccc(C)cc12 | 5.82% (inactive)
Cc1cc2nc(-c3ccc(SCC(=O)N4CCCCC4C)nc3)[nH]c2cc1C (configuration not stated) | 12.4% (inactive)
COc1ccccc1NC(=O)C1=C(C)NC2=C(C(=O)CCC2)C1c1ccc(C)o1 (configuration not stated) | 2.07% (inactive)
COc1ccccc1N=C1Sc2nc3cc4c(cc3cc2CN1CC1CCCO1)OCO4 (configuration not stated) | 9.09% (inactive)
NC(N)=N/N=C/c1ccc(Cl)c([N+](=O)[O-])c1 | 5.88% (inactive)
C=CS(=O)c1sc(Cl)c(N2CCOCC2)c1[N+](=O)[O-] (configuration not stated) | 116% (active)
COc1ccccc1CNS(=O)(=O)c1ccc(S(=O)(=O)N2CCC(C)CC2)cc1 | 4.43% (inactive)
CCCC(c1nnnn1C1CCCCC1)N1CCN(c2ccccc2)CC1 (configuration not stated) | 5.51% (inactive)
c1ccc2c(c1)OCC(CNc1ncnc3nc[nH]c13)O2 (configuration not stated) | 10.3% (inactive)
CC1CCN(c2nc3c(c(=O)[nH]2)CCN(Cc2ccc(C(F)(F)F)cc2)C3)CC1 | 6.96% (inactive)
CC1=NN(Cc2ccccc2)C(=O)/C1=C/c1ccc(N(C)C)cc1 | 18.2% (inactive)
COc1ccc(NS(=O)(=O)c2ccc(NC(=S)NC(=O)/C=C/c3ccc(C)cc3)cc2)nn1 | 63.2% (active)

SMILES | inhibition
CS(=O)(=O)c1ccc(Cl)c(NC(=O)Nc2ccccc2)c1 | 6.72% (inactive)
O=C(Nc1cccnc1)c1ccc(Cl)c([N+](=O)[O-])c1 | 3.46% (inactive)
CCn1cc(/C=C/c2nc3ccccc3c(=O)n2C)c2ccccc21 | 16.1% (inactive)
O=C(NC1CCCC1)C(c1ccccc1F)N(Cc1ccco1)C(=O)Cc1c[nH]c2ccccc12 (configuration not stated) | 11.9% (inactive)
COc1ccc2cc(C#N)c(SCC(=O)Nc3ccccc3Br)nc2c1 | 27% (inactive)
CCCC(NC(=O)c1csc(C(C)=O)c1)c1ccc2c(c1)OCCO2 (configuration not stated) | 9.91% (inactive)
CC(C)(C)NCC(O)COc1cccc2[nH]c(=O)[nH]c12 (configuration not stated) | 13.5% (inactive) and 12.7% (inactive)
CN(C)c1ccc(C=C2C(=O)OC3(CCCC3)OC2=O)cc1 | 41.7% (active) and 7.71% (inactive)
COc1ccc2c(c1)NC1(CCN(C(=O)c3ccc(Cl)nc3)CC1)c1cccn1-2 | 13% (inactive)
Cc1ccc(CN(Cc2cc3c(C)cc(C)cc3[nH]c2=O)C(=O)NC2CCCCC2)cc1 | 8.55% (inactive)
COC(=O)C1=C(C)NC2=C(C(=O)c3ccccc32)C1c1ccc(-c2ccc(C(=O)O)cc2)o1 (configuration not stated) | 42.5% (active)
O=c1oc2ccccc2cc1-c1csc(Nc2ccc(O)cc2)n1 | 4.13% (inactive)
Cc1cccc2cc(CN(Cc3ccco3)S(=O)(=O)c3cccc4nsnc34)c(=O)[nH]c12 | 24.1% (inactive)
Cc1ccc(-n2c(SCC(=O)NC(C)(C)C)nnc2-c2cccnc2)cc1C | 15.1% (inactive)
O=C(NCc1noc(-c2ccccc2)n1)c1cc(-c2ccccn2)n[nH]1 | 4.63% (inactive)
COc1ccc(NC(=O)CSc2nnc3c4c5c(sc4ncn23)CC(C)CC5)cc1 (configuration not stated) | 46.8% (active)
O=C(Nc1ccccc1Cl)c1ccc2nsnc2c1 | 5.72% (inactive)
O=c1c2ccc(Br)c3cccc(c32)c2nc3ccccc3n12 | 6.4% (inactive)
CCCc1[nH]nc2c1C(c1c(C)nn(-c3ccccc3)c1Cl)C(C#N)=C(N)O2 (configuration not stated) | 25.4% (inactive)
